# Only some compounds are listed: those with a hit (about 8.3% of all), similar ones and a draw of the others.
# HCV inh = inhibitors of hepatitis C virus infection; Huh7.5.1 HCVcc-Cre infection, luciferase reporter, 44 h; Potency, µM (series often up to 41.8 µM), inactives show at the top dose activity change, negative = inhibition, hits mostly inhibitors; hit rate 3.4% among 340,000; AID 651820; further: potency means the concentration at half of the fitted maximal effect
#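 After 44 h co-culture of compound, cells and HCVcc-Cre (~0.5 moi), substrate is added for 15 min at room temperature and luciferase measured over 15 sec. Cells were seeded at 1,000/well and pre-cultured 4 h.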
# LASV entry inh = blocks Lassa virus binding to or entry into cells; AID 540256; hit rate 1.2% among 300,000; Lassa virus pseudotype entry inhibition, cell reporter; Potency, µM (doses to about 37.9 µM), without a hit: at the highest dose activity change, negative = inhibition, actives largely listed as inhibitors; calls by dose curve; tested in HEK293 cells; further: potency means the concentration at half of the fitted maximal effect; nearly all actives have a fitted effect of over 50% in size
# Marburg entry inh = inhibitors of Marburg virus binding or cell entry | Marburg virus pseudotyped entry inhibition, cell reporter | Potency, µM (series often up to 37.8 µM), inactives show top-dose activity change, negative = inhibition, actives largely listed as inhibitors | hit rate 1.8% among 300,000; calls by dose curve; tested in HEK293 cells; further: potency means the concentration at half of the fitted maximal effect
# HCMV inh = blocks human cytomegalovirus replication; AID 1259415; activity change, negative = inhibition, % at 57.5 µM; hit rate 4.5% among 410,000; HFF cells, HCMV-luciferase reporter, 72 h; hits give low values; in the data active means activity change below about -60%; inconclusive means no clear call, values can overlap the other calls; inactive means above about -39%
#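 Inhibition of viral replication was scored as loss of reporter luminescence in HFFs infected with HCMV-luciferase (MOI 1 PFU/cell) for 72 h; compounds tested at 2 doses, normalized to buffer and Salinomycin controls.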
# FMDV antiviral = antivirals against foot and mouth disease virus | FMDV antiviral cell-based qHTS | Potency, µM (series often up to 57.9 µM), inactives show at the top dose activity change, negative = inhibition, actives largely listed as inhibitors | hit rate 1.2% among 410,000 | AID 1159524; calls by dose curve; tested in HEK293T cells; further: read-out not given here; potency means the concentration at half of the fitted maximal effect; nearly all actives have a fitted effect of over 45% in size
# Giardia FBPA inh = inhibitors of Giardia lamblia fructose-1,6-bisphosphate aldolase. Potency, µM (titrated, usually from 59.6 µM), inactives show top-dose activity, negative = inhibition, usual class: inhibitors. purified Giardia FBPA. A8B2U2. hit rate 0.71% among 290,000; further: potency means the concentration at half of the fitted maximal effect; nearly all actives have a fitted effect of over 55% in size
# Target sequence (A8B2U2 whole entry, looked up): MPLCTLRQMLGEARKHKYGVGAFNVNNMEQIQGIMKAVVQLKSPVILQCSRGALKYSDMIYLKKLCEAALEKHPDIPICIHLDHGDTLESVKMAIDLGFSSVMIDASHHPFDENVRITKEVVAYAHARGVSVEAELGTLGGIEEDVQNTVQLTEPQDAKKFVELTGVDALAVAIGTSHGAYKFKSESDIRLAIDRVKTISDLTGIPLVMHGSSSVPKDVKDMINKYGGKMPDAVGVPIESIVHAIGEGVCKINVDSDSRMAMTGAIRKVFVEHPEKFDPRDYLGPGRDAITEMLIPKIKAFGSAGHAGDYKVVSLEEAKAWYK
#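 40 nM FBPA preincubated 10 min at RT with compound (up to 57.5 uM final), then substrate plus GAPDH/TPI/NAD/arsenate coupling and diaphorase/resazurin added. Fluorescence read after 20 min at RT, 525/598 nm.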
# Active calls of the source: *; ? = inconclusive; / = not tested or not shown; ! = a repeat was not active; [ ] = remark or other dose. Unless noted, the call rests on the fitted dose curve; in most records, active means well fitted curve in the direction sought with a large enough effect; inconclusive means small, poorly fitted or top-dose-only effect, or another doubt; inactive means no such curve, though single readings can be large; an effect the other way counts as inactive or inconclusive. On the % scale 0 is the no-effect control and ±100 the full control effect.
SMILES,HCV inh,LASV entry inh,Marburg entry inh,HCMV inh,FMDV antiviral,Giardia FBPA inh
O=C1c2cccc3c(N4CCCCC4)ccc(c23)C(=O)N1c1ccccn1,8.3%,1.6%,5.2%,-4.9,-16.0%,-8.7%
Cc1cc(C(=O)Nc2cccc(F)c2)c2c(C)nn(-c3cccc(Cl)c3C)c2n1,/,?,/,-26.8,?,/
CCN(CC)CCCn1c(C)cc2c(c1=O)[C@H](c1ccc(OC)c(OC)c1OC)C(C#N)=C(N)O2,/,/,8.9%,/,/,/
Cn1cc(C(=O)Nc2ccc(C#N)cc2)c2ccccc2c1=O,-7.9%,10.6%,?,-67.4*!,-2.1%,-0.8%
O=C(CSCc1ccc([N+](=O)[O-])cc1)N/N=C/c1cccnc1,-10.0%,8.7%,20.2%[46.1 µM],?,-8.3%,?
COc1ccc(C(=O)N2CCC3(CCCN(Cc4ccccc4OC)C3)CC2)cc1,/,/,/,/,-3.5%,-4.8%
CCC(C(=O)NC1CCCC1)N(Cc1ccccc1Cl)C(=O)c1snc(C(N)=O)c1N (stereo not drawn),?,/,?,-6.3,-8.4%,3.5%
COc1ccc(C(c2nnnn2CC2CCCO2)N2CCN(c3ccccc3)CC2)cc1 (stereo not drawn),1.1%,?,-25.4%,-6.6,-1.8%,?
CC[C@H](/C=C/[C@@H](C)[C@H]1CC[C@H]2C3CC=C4C[C@@H](O)CC[C@]4(C)C3CC[C@]12C)C(C)C (stereo partly drawn),/,/,/,/,/,8.0%
CCN(CC)S(=O)(=O)c1ccc(N/N=C/c2cccnc2)nc1,0.3%,/,/,-23.1,4.7%,1.5%
CCCc1cc(=O)[nH]c(SCC(=O)Nc2sc(C(N)=O)c(C)c2C(=O)OCCOC)n1,?,/,/,-62.5*,0.0%,/
O=C(Cc1nc(-c2ccc([N+](=O)[O-])cc2)cs1)Nc1ccccc1,-14.3%,-1.9%,3.5%,-91.9*,?,-8.2%
CCCCCCN1C[C@H](n2cc(-c3ccc(F)cc3)nn2)[C@@H](O)C[C@@H]1c1ccc(C)cc1,/,/,/,-80.6*,-22.3%,/
COc1ccc(OC)c(-c2csc(NC(=O)C3COc4ccccc4O3)n2)c1 (stereo not drawn),?,?,0.8%,-7.5,-26.0%,-7.2%
COc1ccc(OC)c(-c2csc(NC(=O)Cc3ccccc3)n2)c1,?,?,?,22.9,26.5%,/
CCN(CC)C(=O)CSC1=C(C#N)[C@H](c2ccco2)C(C(=O)OCCOC)=C(C)N1,/,/,9.3%,/,/,/
c1ccc(C2=Nn3c(nnc3-c3cccs3)SC2)cc1,?,-13.4%,-1.5%[14.2 µM],68.7,-15.0%,1.1%
Cn1nc(-c2ccc(OCC(=O)Nc3ccc(Cl)cc3)cc2)c2ccccc2c1=O,/,0.5%[46.1 µM],-4.5%[46.1 µM],34.8,?,/
Cc1ccc(S(=O)(=O)N2c3ccccc3OCC2c2ccccc2)cc1 (stereo not drawn),35.5µM*,-23.2%,?,?,?,?
COC(=O)c1c(-c2cccs2)csc1NC(=O)c1cccnc1,11.2µM*,8.3%,21.8%,-0.3,-18.8%,9.7%
COc1ccc(CCN2C(=O)c3[nH]nc(-c4ccccc4O)c3C2c2cccc(O)c2)cc1OC (stereo not drawn),?,?,6.6%,90.1,-25.3%,-9.7%
COc1ccc(CN2CCOCC2)cc1OC,-6.0%,9.0%,-1.0%,36.2,-18.3%,-13.0%
CN(C)S(=O)(=O)c1cccc(-c2csc(N/N=C/c3ccco3)n2)c1,?,-5.7%,-26.0%[46.1 µM],-37.3,-20.5%,-23.8%
CCCCNC(=O)CCCCCn1c(=O)[nH]c2cc(C(=O)OC)ccc2c1=O,2.4%,0.4%,?,-5.5,-0.9%,1.5%
CC(C)COc1ccc(-c2nnc(-c3ccco3)o2)cc1,?,7.3µM*,?,63.8,-34.5%,-1.1%
SMILES,HCV inh,LASV entry inh,Marburg entry inh,HCMV inh,FMDV antiviral,Giardia FBPA inh
O=C(CSCc1ccc([N+](=O)[O-])cc1)N/N=C/c1ccncc1,3.4%,5.7%,24.9%[46.1 µM],-62.7*,-18.7%,1.1%
O=C(CCC1CCCC1)N1CCc2c([nH]c3ccccc23)C1c1ccc(Cl)cc1 (stereo not drawn),/,?,/,-69.2*,-12.9%,/
Cc1nc2c(ccc3nc(NC(=O)Cc4ccccc4)sc32)s1,10µM*,?,?,27.6,58.1%,-1.6%
Cc1cccn2c(=O)c(/C=C(\C#N)C(=O)NC3CCS(=O)(=O)C3)c(Oc3ccc(F)cc3)nc12 (stereo not drawn),-0.8%,-1.2%[46.1 µM],?,15.2,28.2µM*,-8.6%
COc1ccc(NC(=O)N2C[C@H]3[C@@H](c4ccccc42)[C@@H](CO)N3C(=O)C2CC2)cc1,/,/,/,11.9,/,/
COc1ccc(O)c(/C=N/NC(=O)c2ccc(CSc3nc(C)cc(C)n3)cc2)c1,5.62µM*,?,?,-89.6*,?,-17.0%
COc1cc2cc(CN(CCc3ccccc3C)C(=S)NCCCN3CCOCC3)c(=O)[nH]c2cc1OC,?,/,/,-64.0*,-16.4%,13.0%
CCCCCCN1C[C@H](O)[C@@H](n2cc(-c3ccc(F)cc3)nn2)C[C@H]1c1ccccc1,/,15.8µM*,/,/,/,/
COc1ccc(-n2nnnc2SCC(=O)N2C(C)CCCC2C)c(OC)c1 (stereo not drawn),5.7%,-8.0%,-23.1%,-79.2*,/,4.2%
O=C1CC(Sc2ncccn2)C(=O)N1c1ccccc1 (stereo not drawn),10.8%,14.7%,-11.9%,50.7,-13.0%,2.0%
CC(C)(C)C1CCc2c(sc(NC(=O)CSc3ncn[nH]3)c2C#N)C1 (stereo not drawn),?,?,-25.7%,-20.2,-19.9%,-9.4%
COc1ccc(Cl)cc1NC(=S)NCCN1CCOCC1,-10.6%,/,/,-3.9,-15.6%,0.5%
COc1ccc(-c2cc(C(F)(F)F)nc(SCC(=O)N3CCCCC3)n2)cc1OC,/,-24.4%[46.1 µM],-1.6%[46.1 µM],-13.2,?,/
N#C[C@@H](C(=O)NC1CCCCC1)c1nc2ccccc2nc1N1CCN(c2ccccc2F)CC1,/,/,-15.0%[46.1 µM],/,/,/
COC(=O)c1ccc2c(=O)n(CCCCCC(=O)O)c(=O)[nH]c2c1,7.3%,-14.1%,-2.2%,-18.7,25.1µM*,0.3%
O=C1C[C@@H](c2ccccc2)[C@H](c2ccc(Br)cc2)O1,/,/,-17.0%[14.2 µM],/,/,/
C=CCOC(=O)C1=C(C)NC(C)=C(C(=O)OCC=C)C1c1ccco1,11.2µM*,/,-2.5%,-26.7,-26.8%,-3.7%
CN(C)CCCNC(=S)N(CCN(C)C)Cc1cc2cc3c(cc2[nH]c1=O)OCCO3,4.8%,-3.5%[46.1 µM],?,16.8,-5.4%,-4.5%
Cc1cc(-c2ccccc2)cc(C)[n+]1Cc1ccccc1,-14.2%,/,/,-92.6*,?,/
C[C@H]1COC(=O)[C@H]2CCCN2C(=O)[C@@H](C)COC(=O)[C@H]2CCCN2C1=O,/,/,/,/,/,1.5%[12.9 µM]
c1ccc(-c2csc3ncnc(NCc4ccccn4)c23)cc1,10µM*,/,/,-89.4*,15.8µM*,?
COc1ccc2c3c([nH]c2c1)[C@H](CO)N(C(=O)c1cccc(F)c1)CC31CCN(S(=O)(=O)c2cccs2)CC1,/,/,/,-17.0,/,/
O=C1CC[C@@H](C(=O)N[C@@H](Cc2cnc[nH]2)C(=O)N[C@@H](Cc2c[nH]c3ccccc23)C(=O)N[C@@H](CO)C(=O)N[C@@H](Cc2ccc(O)cc2)C(=O)O)N1,/,/,/,/,/,-0.2%
CNc1nc(-c2ccc([N+](=O)[O-])cc2)cs1,-13.4%,18.1%,1.9%[46.1 µM],-74.0*,-18.7%,-1.4%
